From PubChem BioAssay (NCI)
The panel holds about 79,000 compounds, 15% with a hit somewhere; the sample as a whole holds those more often. Activity calls are given as the source filed them. No stated cut-off is given here; in the data, active means growth inhibition above about 70%; inactive means the rest.

Assays:
[1] = NCI Yeast Anticancer Drug Screen. Data for the bub3 strain (AID 167); details: S. cerevisiae bub3 mutant strain, active compounds read high
In short: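 Yeast carrying a defined mutation is treated with each compound, and growth is compared with that of vehicle-exposed cells to give inhibition.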

[2] = NCI Yeast Anticancer Drug Screen. Data for the wt2 strain (AID 169);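 further: 0% = growth of vehicle-treated yeast cultures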; details: S. cerevisiae wt2 strain growth inhibition, active compounds read high
In short: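 Against vehicle-treated controls, the growth of yeast exposed to each compound was compared, and the inhibition was recorded.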

[3] = NCI Yeast Anticancer Drug Screen. Data for the mlh1 strain (AID 171);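 further: 0% = growth of vehicle-treated control cultures of the same strain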; details: S. cerevisiae mlh1 strain growth inhibition, active compounds read high
In short: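 Measured: yeast growth. Reference: vehicle-treated controls. Organism: strain with a defined alteration affecting DNA damage repair or cell cycle control, treated with compound.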

[4] = NCI Yeast Anticancer Drug Screen. Data for the sgs1 strain (AID 173);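 further: 0% = growth of vehicle-only control cultures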; details: S. cerevisiae sgs1 mutant, active compounds read high
In short: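 Each compound was added to cultures of the altered yeast strain. Growth was recorded, and inhibition was derived by comparison with vehicle controls.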

[5] = NCI Yeast Anticancer Drug Screen. Data for the rad18 strain (AID 177); details: S. cerevisiae rad18 mutant growth inhibition, active compounds read high
In short: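 Vehicle-treated cultures served as the baseline for scoring compound-induced growth inhibition in DNA-repair-mutant yeast.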

[6] = NCI Yeast Anticancer Drug Screen. Data for the rad52 strain (AID 147);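 further: 0% = growth of vehicle-treated control cultures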; details: S. cerevisiae rad52 mutant growth inhibition, active compounds read high
In short: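 The repair-mutant yeast strain was incubated with compounds, then growth was read and inhibition derived relative to vehicle.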

[7] = NCI Yeast Anticancer Drug Screen. Data for the rad50EPP+ strain (AID 151);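 further: 0% = growth of vehicle-treated control cultures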; details: S. cerevisiae rad50 mutant strain, active compounds read high
In short: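 Vehicle-normalised growth inhibition; rad50EPP+ yeast strain, altered in DNA damage repair, compound-treated.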

[8] = NCI Yeast Anticancer Drug Screen. Data for the mgt1 strain (AID 153); details: S. cerevisiae mgt1 mutant growth inhibition, active compounds read high
In short: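 Vehicle-normalized growth inhibition is determined in mgt1 yeast, a strain selected for a defined alteration in DNA repair or cell cycle control.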

[9] = NCI Yeast Anticancer Drug Screen. Data for the rad50 strain (AID 155);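 further: 0% = growth of vehicle-only cultures of the same strain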; details: S. cerevisiae rad50 strain growth inhibition, active compounds read high
In short: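 Genetically altered yeast (DNA repair pathway); compound treatment; growth inhibition vs vehicle ctrl.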

[10] = NCI Yeast Anticancer Drug Screen. Data for the mec2-1 strain (AID 157); details: S. cerevisiae mec2-1 strain, active compounds read high
In short: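 Mutant yeast (mec2-1) grown with compound; growth inhibition relative to vehicle control reported.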

[11] = NCI Yeast Anticancer Drug Screen. Data for the rad14 strain (AID 159);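 further: 0% = growth of vehicle-treated control cultures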; details: S. cerevisiae rad14 strain growth inhibition, active compounds read high
In short: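 Test compounds were applied to a repair-deficient yeast strain. Its growth was then compared with that of cultures given vehicle alone, and inhibition was expressed relative to those controls.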

[12] = NCI Yeast Anticancer Drug Screen. Data for the sgs1 mgt1 strain (AID 161);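 further: 0% = growth of cultures given vehicle only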; details: S. cerevisiae sgs1 mgt1 strain, active compounds read high
In short: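 Compounds are added to genetically altered yeast, and growth is compared with cultures given vehicle alone to give percent inhibition.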

[13] = NCI Yeast Anticancer Drug Screen. Data for the CLN2oe strain (AID 163);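 further: 0% = growth of vehicle-only control cultures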; details: S. cerevisiae CLN2oe strain, active compounds read high
In short: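 Compounds are applied to yeast harbouring a defined cell-cycle control change; reduced growth compared with vehicle-treated controls gives the value.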

[14] = NCI Yeast Anticancer Drug Screen. Data for the cln2 rad14 strain (AID 165);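 further: 0% = growth equal to vehicle treated cultures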; details: S. cerevisiae cln2 rad14 strain, active compounds read high
In short: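 Readout is yeast growth inhibition versus vehicle-treated controls, using a strain with cln2 and rad14 alterations exposed to compound.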

[15] = NCI Yeast Anticancer Drug Screen. Data for the mlh1 rad18 strain (AID 175); details: S. cerevisiae mlh1 rad18 strain growth inhibition, active compounds read high
In short: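 Genetically defined yeast (DNA repair-deficient) exposed to compounds; growth inhibition determined relative to vehicle.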

[16] = at 5.0 µM (retest, dose inferred, filed as 0.5)
[17] = at 50.0 µM (retest, dose inferred, filed as 5.0)

Measured: growth inhibition

Cc1cc(O)c2c(c1)C(=O)C=C(Br)C2=O
active: [1]; at 1.2 µM 88% | [1]; at 3.7 µM 86% | [1]; at 11.0 µM 98% | [1]; at 33.0 µM 92% | [1]; at 100.0 µM 98% | [2]; at 33.0 µM 99% | [2]; at 100.0 µM 97% | [3]; at 11.0 µM 71% | [3]; at 33.0 µM 99% | [3]; at 100.0 µM 98% | [4]; at 33.0 µM 99% | [4]; at 100.0 µM 96% | [5]; at 11.0 µM 95% | [5]; at 33.0 µM 98% | [5]; at 100.0 µM 94%
inactive: [2]; at 1.2 µM -4% | [2]; at 3.7 µM 7% | [2]; at 11.0 µM 54% | [3]; at 1.2 µM 11% | [3]; at 3.7 µM 25% | [4]; at 1.2 µM 4% | [4]; at 3.7 µM 11% | [4]; at 11.0 µM 66% | [5]; at 1.2 µM 10% | [5]; at 3.7 µM 41%

O=C1NC(c2c(Cl)cccc2Cl)Nc2ccccc21 (configuration not stated)
active: [6]; at 33.0 µM 75% | [6]; at 100.0 µM 95% | [8]; at 100.0 µM 96% | [9]; [16] 86% | [9]; at 33.0 µM 72% | [9]; [17] 100% | [9]; at 50.0 µM 83.7% | [9]; at 100.0 µM 91% | [10]; [16] 92% | [10]; [17] 100% | [10]; at 50.0 µM 83.7% | [10]; at 100.0 µM 94% | [11]; at 100.0 µM 89% | [12]; [17] 87% | [13]; at 100.0 µM 93% | [14]; [17] 90% | [1]; at 33.0 µM 78% | [1]; [17] 87% | [1]; at 100.0 µM 94% | [2]; at 100.0 µM 89% | [3]; at 100.0 µM 87% | [4]; at 100.0 µM 88% | [15]; [16] 71% | [15]; [17] 100% | [15]; at 50.0 µM 84.5% | [5]; at 33.0 µM 74% | [5]; at 100.0 µM 93%
inactive: [6]; at 1.2 µM 9% | [6]; at 3.7 µM 9% | [6]; at 11.0 µM 12% | [7]; at 1.2 µM -12% | [7]; at 3.7 µM -21% | [7]; at 11.0 µM -18% | [7]; at 33.0 µM -14% | [7]; at 100.0 µM 6% | [8]; at 1.2 µM -14% | [8]; at 3.7 µM -9% | [8]; at 11.0 µM 5% | [8]; at 33.0 µM 63% | [9]; at 1.2 µM 12% | [9]; at 3.7 µM 4% | [9]; at 11.0 µM 10% | [10]; at 1.2 µM -1% | [10]; at 3.7 µM -9% | [10]; at 11.0 µM -9% | [10]; at 33.0 µM 63% | [11]; at 1.2 µM -44% | [11]; at 3.7 µM -32% | [11]; at 11.0 µM -28% | [11]; at 33.0 µM 58% | [12]; [16] -3% | [13]; at 1.2 µM 14% | [13]; at 3.7 µM 2% | [13]; at 11.0 µM -7% | [13]; at 33.0 µM 54% | [14]; [16] 12% | [1]; at 1.2 µM 4% | [1]; at 3.7 µM 15% | [1]; [16] -1% | [1]; at 11.0 µM 16% | [2]; at 1.2 µM -28% | [2]; at 3.7 µM -32% | [2]; at 11.0 µM -26% | [2]; at 33.0 µM 39% | [3]; at 1.2 µM -35% | [3]; at 3.7 µM -29% | [3]; at 11.0 µM -40% | [3]; at 33.0 µM 35% | [4]; at 1.2 µM -27% | [4]; at 3.7 µM -33% | [4]; at 11.0 µM -25% | [4]; at 33.0 µM 41% | [5]; at 1.2 µM 0% | [5]; at 3.7 µM -2% | [5]; at 11.0 µM 0%

Cc1c(-c2ccccc2)[nH]c2ccccc12
inactive: [6]; at 1.2 µM -7% | [6]; at 3.7 µM -8% | [6]; at 11.0 µM -4% | [7]; at 1.2 µM -2% | [7]; at 3.7 µM 20% | [7]; at 11.0 µM 16% | [7]; at 33.0 µM 52% | [8]; at 1.2 µM -19% | [8]; at 3.7 µM -12% | [8]; at 11.0 µM -11% | [9]; at 1.2 µM -4% | [9]; at 3.7 µM -8% | [9]; [16] 33% | [9]; at 11.0 µM -12% | [10]; at 1.2 µM -2% | [10]; at 3.7 µM 8% | [10]; [16] 48% | [10]; at 11.0 µM -2% | [11]; at 1.2 µM -2% | [11]; at 3.7 µM 0% | [11]; at 11.0 µM 2% | [12]; [16] -1% | [13]; at 1.2 µM 5% | [13]; at 3.7 µM 3% | [13]; at 11.0 µM 1% | [1]; at 1.2 µM -6% | [1]; at 3.7 µM -7% | [1]; [16] 22% | [1]; at 11.0 µM -15% | [2]; at 1.2 µM 10% | [2]; at 3.7 µM 5% | [2]; at 11.0 µM 6% | [2]; at 33.0 µM 68% | [3]; at 1.2 µM 7% | [3]; at 3.7 µM 8% | [3]; at 11.0 µM 6% | [4]; at 1.2 µM 14% | [4]; at 3.7 µM 19% | [4]; at 11.0 µM 14% | [5]; at 1.2 µM 3% | [5]; at 3.7 µM 5% | [5]; at 11.0 µM -9%
active: [6]; at 33.0 µM 94% | [6]; at 100.0 µM 99% | [7]; at 100.0 µM 98% | [8]; at 33.0 µM 95% | [8]; at 100.0 µM 98% | [9]; at 33.0 µM 95% | [9]; [17] 81% | [9]; at 50.0 µM 91.3% | [9]; at 100.0 µM 98% | [10]; at 33.0 µM 94% | [10]; [17] 85% | [10]; at 50.0 µM 92.5% | [10]; at 100.0 µM 98% | [11]; at 33.0 µM 95% | [11]; at 100.0 µM 98% | [12]; [17] 99% | [12]; at 50.0 µM 93.5% | [13]; at 33.0 µM 98% | [13]; at 100.0 µM 99% | [1]; at 33.0 µM 95% | [1]; [17] 98% | [1]; at 50.0 µM 91.8% | [1]; at 100.0 µM 98% | [2]; at 100.0 µM 99% | [3]; at 33.0 µM 96% | [3]; at 100.0 µM 98% | [4]; at 33.0 µM 97% | [4]; at 100.0 µM 100% | [5]; at 33.0 µM 97% | [5]; at 100.0 µM 99%
